These results are taken from paper PMC5540273 (PLoS ONE, 2017).

Where “and” joins values, the source holds several entries; their conditions need not be identical. Equal entries are not always repeated. Where two headings read alike, the source gives them in different places.

Assay [1] deals with CDK4-cyclinD3. The following applies: concentration: 1 μM, replicates: in singlicate; n = 1.
Assay [2] has as its system CDK4. The following applies: concentration: 1 μM, replicates: in singlicate, n = 1.
In assay [3] the test system is CDK5. The following applies: concentration: 1 μM, replicates: in singlicate; n = 1.
In assay [4] the test system is CDK7. Conditions: concentration: 1 μM, replicates: in singlicate, n = 1.
Assay [5] concerns CDK8. The following applies: concentration: 1 μM, replicates: in singlicate, n = 1.
For assay [6], the system named is CDK9. The following applies: concentration: 1 μM, replicates: in singlicate; n = 1.
For assay [7], the system named is CDKL1. Conditions: concentration: 1 μM, replicates: in singlicate, n = 1.
For assay [8], the system named is CDKL2. The following applies: concentration: 1 μM, replicates: in singlicate, n = 1.
Assay [9] relates to CDKL3. Conditions: concentration: 1 μM, replicates: in singlicate, n = 1.
Assay [10] deals with CDKL5. Conditions: concentration: 1 μM, replicates: in singlicate; n = 1.
The subject of assay [11] is CHEK1. Conditions: concentration: 1 μM, replicates: in singlicate; n = 1.
The test system of assay [12] is CHEK2. Conditions: concentration: 1 μM, replicates: in singlicate, n = 1.
Assay [13] has as its system CIT. The following applies: concentration: 1 μM, replicates: in singlicate, n = 1.
The test system of assay [14] is CLK1. The following applies: concentration: 1 μM, replicates: in singlicate, n = 1.
The subject of assay [15] is CLK2. Conditions: concentration: 1 μM, replicates: in singlicate; n = 1.
For assay [16], the system named is CLK3. The following applies: concentration: 1 μM, replicates: in singlicate, n = 1.
Assay [17] concerns CLK4. Conditions: concentration: 1 μM, replicates: in singlicate, n = 1.
Assay [18] concerns CSF1R-autoinhibited. Conditions: concentration: 1 μM, replicates: in singlicate, n = 1.
For assay [19], the system named is CSF1R. Conditions: concentration: 1 μM, replicates: in singlicate, n = 1.
Assay [20] relates to CSK. Conditions: concentration: 1 μM, replicates: in singlicate, n = 1.
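Further: KINOMEscan kinase panel screen.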

As for `COc1cc2c(cc1OC[C@@H](O)CO)ncc1c3ccc(C#N)cc3[nH]c21`, the “%Inh” value in assay [1] was found to be 0%; in assay [2], 4%; in assay [3], 17%; in [4], 99.5%; in [5], 15%; in assay [6], 0%. Further, the “%Inh” value worked out at 12% in [7]; 0% in assay [8]; 8% in assay [9]; 0% in assay [10]; 7% in assay [11]; 48% in assay [12]. For the same compound, the “%Inh” value in assay [13] was determined as 94.8%; in [14] it was 89%; in assay [15], 88%; in [16], 2%; in assay [17] it was 89%; in [18], 96.6%. The “%Inh” value in [19] is given as 44%; in [20], 1%.

For `COc1ccc(CNC(=O)NC2CCN(c3ccnc(Nc4ccc(OC)cc4)n3)C2)cc1` (stereo not shown) [GSK1379727], the “%Inh” value in assay [1] is 0%; in assay [2] it was 48%; in [3], 0%; in [4] it was 0%; in assay [5] it was 42%; in assay [6], 0%. For the same compound, the “%Inh” value in [7] is recorded as 4%; in [8], 21%; in assay [9], 0%; in assay [10], 0%; in assay [11], 0%; in [12] it was 27%. Moreover, the “%Inh” value came to 19% in [13]; 19% in assay [14]; 0% in assay [15]; 0% in assay [16]; 14% in [17]; 16% in [18]. For the same compound, the “%Inh” value in [19] and in [20] was 0% in each case.

Regarding `COc1ccc(COc2cc(-n3cnc4ccccc43)sc2C(N)=O)cc1` [GSK1024304], the “%Inh” value in assay [1] worked out at 0%; in assay [2], 40%; in [3], 0%; in [4], 0%; in [5] it was 29%; in assay [6] it was 0%. For the same compound, the “%Inh” value in assay [7] came to 7%; in [8] it was 18%; in [9], 0%; in assay [10] it was 0%; in assay [11] it was 0%; in assay [12] it was 0%. The “%Inh” value in assay [13] was determined as 29%; in assay [14] it was 27%; in [15], 48%; in assay [16] it was 17%; in [17] it was 12%; in assay [18], 0%. Besides, the “%Inh” value in [19] is given as 4%; in assay [20], 0%.

Take `O=C(NCCNc1ccnc(Nc2ccc(F)cc2)n1)Nc1ccccc1F` [GSK1379880]: the “%Inh” value in assay [1] is 3%; in assay [2], 28%; in [3], 0%; in [4], 0%; in assay [5], 0%; in assay [6] it was 0%. For the same compound, the “%Inh” value in [7] is 0%; in [8], 15%; in assay [9] it was 0%; in assay [10] it was 0%; in assay [11] it was 11%; in assay [12] it was 0%. Besides, the “%Inh” value in [13] is 47%; in assay [14] it was 24%; in [15], 0%; in assay [16], 2%; in assay [17], 0%; in [18], 0%. Moreover, the figures for the “%Inh” value in assay [19] and in [20] were 9% and 0%, respectively.

Turning to `Cl.Cl.Cl.Fc1ccc(-c2ncn(C3CCNCC3)c2-c2ccnc(Nc3ccccc3)n2)cc1` [SB-238039], the “%Inh” value in assay [1] was 0%; in [2] (1 µM) it was 18% and 19%; in [3], 0%; in [4] (1 µM), 19% and 33%; in [5] (1 µM) it was 49% and 19%; in assay [6] it was 0%. The “%Inh” value was 34% and 37% in assay [7] (1 µM); 0% and 29% in assay [8] (1 µM); 5% and 15% in assay [9] (1 µM); 0% in assay [10]; 0% in [11]; 0% and 39% in assay [12] (1 µM). The “%Inh” value was 99.5% and 97.5% in assay [13] (1 µM); 0% and 1% in [14] (1 µM); 0% in assay [15]; 6% and 21% in assay [16] (1 µM); 37% and 14% in [17] (1 µM); 27% and 19% in assay [18] (1 µM). For the same compound, the “%Inh” value in assay [19] (1 µM) was 1% and 14%; in assay [20] (1 µM) it was 0% and 10%.

Consider `CC(=O)Nc1ccc(COc2ccc(Nc3ccnc4cc(-c5ccccn5)ccc34)cc2)cc1.Cl` [GW440148], for which the “%Inh” value came to 0% in [1]; 0% in [2]; 0% in assay [3]; 0% in assay [4]; 8% in assay [5]; 14% in assay [6]. The “%Inh” value in assay [7] is listed as 7%; in assay [8], 12%; in assay [9] it was 0%; in assay [10], 0%; in assay [11] it was 1%; in [12] it was 29%. The “%Inh” value in assay [13] was 20%; in assay [14], 35%; in [15], 0%; in [16], 0%; in assay [17], 0%; in [18], 32%. Further, the “%Inh” value in assay [19] is reported as 99.3%; in assay [20], 36%.

Take `Cn1ccc2ncnc(Oc3ccc(NC(=O)Nc4ccncc4)c(Cl)c3)c21`: the “%Inh” value in assay [1], in assay [2], in assay [3], in [4], in [5] and in assay [6] was 0% in each case. Moreover, the “%Inh” value in [7] was determined as 0%; in assay [8], 0%; in assay [9], 0%; in assay [10] it was 49%; in assay [11], 0%; in assay [12], 20%. In addition, the “%Inh” value in assay [13] worked out at 18%; in assay [14], 0%; in assay [15], 0%; in assay [16], 0%; in [17], 21%; in assay [18], 0%. In addition, the “%Inh” value in assay [19] and in assay [20] was 0% throughout.

For `[2H]C([2H])(c1cccc(C(F)(F)F)c1C)n1ccn2c(=O)nc(N3CCOCC3)cc12` [GSK2336394], the “%Inh” value in assay [1] was determined as 0%; in assay [2], 14%; in [3], 0%; in assay [4], 0%; in assay [5] it was 2%; in assay [6], 0%. For the same compound, the “%Inh” value in [7] is 8%; in assay [8], 22%; in assay [9], 0%; in assay [10], 0%; in [11], 0%; in assay [12], 0%. In addition, the “%Inh” value was 11% in [13]; 20% in assay [14]; 0% in [15]; 14% in [16]; 12% in [17]; 0% in assay [18]. The “%Inh” value in assay [19] and in assay [20] was 0% each time.
